# Measured values taken from PubChem BioAssay.
# Values without a mark were called inactive. For some assays here: Measured potencies and affinities stand elsewhere. Activity calls are given as the source filed them. Unless noted, no rule for the calls is given here.
# How the values were obtained:
# [1] = antimalarial activity against Dd2 strain (AID 2302;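 active = growth inhibition above 50% at the single 2 µM test dose, taken to imply half-maximal potency below 2 µM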;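 also: 0% = DMSO untreated growth and 100% = chloroquine plus artemisinin killed control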); details: P. falciparum Dd2 in RBCs, LDH growth readout, 72 h; at 2 µM; hits give high values
# [2] = HepG2 cytotoxicity, primary screen, cytotoxicity control for P. falciparum antimalarial project, cell-based, ATP luminescence (AID 2303;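 active = inhibition above 50%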;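 also: 0% = DMSO wells and 100% = digitonin-killed cells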); details: HepG2 viability, 24-48 h, at 10 µM, hits give high values
# [3] = target: L-lactate dehydrogenase (Plasmodium falciparum (isolate CDC / Honduras)) (UniProt Q27743); assay: PfLDH activity inhibition – cell lysate, 3D7 strain, counter-screen for P. falciparum growth inhibition project (AID 2304);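 also: 0% = vehicle and 100% = reference inhibitor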; details: P. falciparum 3D7 crude extract, LDH APAD/NBT absorbance; at 2 µM; hits give high values
# [4] = inhibition of 3D7 malaria parasite growth – strain 3D7 (AID 2306);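 also: 0% = DMSO wells and 100% = chloroquine plus artemisinin control wells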; details: P. falciparum 3D7 erythrocytic growth, LDH absorbance, 72 h; at 2 µM; hits give high values
# [5] = target: Calcium-dependent protein kinase 1 (Plasmodium falciparum (isolate 3D7)) (UniProt P62344); assay: PfCDPK1 kinase inhibitors, biochemical, TCAMS library (AID 1159585; cut-off not given, nearly all actives have IC50 up to about 0.98 µM;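 also: inhibitors leave more ATP so luminescence rises with inhibition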); details: recombinant PfCDPK1, Kinase-Glo ATP depletion luminescence
# [6] = target: Plasmodium falciparum protein kinase 6 (PK6, PF3D7_1337100) (UniProt Q8IDW1); assay: PfPK6 kinase inhibitors, biochemical, TCAMS library (AID 1159586); details: recombinant PfPK6, Kinase-Glo ATP depletion luminescence
# [7] = target: Protein kinase 7 (PK7), Plasmodium falciparum 3D7 (PF3D7_0213400) (UniProt Q7YTF7); assay: inhibition of Plasmodium PK7 catalytic activity – biochemical, TCAMS antimalarial set, Kinase-Glo luminescence (AID 1159587); details: recombinant PfPK7, Kinase-Glo ATP depletion luminescence
# [8] = target: Calcium-dependent protein kinase 4 (Plasmodium falciparum (isolate 3D7)) (UniProt Q8IBS5); assay: PfCDPK4 kinase inhibitors, biochemical, TCAMS library (AID 1159588; cut-off not given, nearly all actives have IC50 up to about 0.91 µM); details: recombinant PfCDPK4, Kinase-Glo ATP depletion luminescence
# Calcium-dependent protein kinase 4 (Plasmodium falciparum (isolate 3D7)), sequence (Q8IBS5 whole entry, looked up): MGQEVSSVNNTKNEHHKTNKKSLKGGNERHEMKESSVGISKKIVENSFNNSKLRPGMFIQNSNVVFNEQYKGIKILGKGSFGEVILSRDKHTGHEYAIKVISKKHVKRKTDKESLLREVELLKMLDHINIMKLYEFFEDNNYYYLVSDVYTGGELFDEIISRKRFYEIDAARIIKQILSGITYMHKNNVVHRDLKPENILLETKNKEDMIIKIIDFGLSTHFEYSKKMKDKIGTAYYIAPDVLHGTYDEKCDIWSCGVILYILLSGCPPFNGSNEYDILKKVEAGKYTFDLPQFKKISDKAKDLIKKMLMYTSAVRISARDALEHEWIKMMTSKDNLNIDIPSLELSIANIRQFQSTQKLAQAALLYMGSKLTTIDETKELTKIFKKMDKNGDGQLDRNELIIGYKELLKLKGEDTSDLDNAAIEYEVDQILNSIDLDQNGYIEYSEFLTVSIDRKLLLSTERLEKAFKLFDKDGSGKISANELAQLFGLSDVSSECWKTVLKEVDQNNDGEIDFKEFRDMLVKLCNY
# Plasmodium falciparum protein kinase 6 (PK6, PF3D7_1337100), sequence (Q8IDW1 1-305): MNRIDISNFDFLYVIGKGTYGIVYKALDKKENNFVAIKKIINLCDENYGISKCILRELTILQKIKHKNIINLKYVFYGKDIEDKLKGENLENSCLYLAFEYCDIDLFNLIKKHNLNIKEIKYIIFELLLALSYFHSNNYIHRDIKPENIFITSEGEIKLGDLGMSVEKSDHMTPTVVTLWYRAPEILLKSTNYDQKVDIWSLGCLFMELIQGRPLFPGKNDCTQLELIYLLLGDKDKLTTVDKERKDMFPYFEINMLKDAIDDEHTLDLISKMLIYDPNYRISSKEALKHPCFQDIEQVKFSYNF
# Protein kinase 7 (PK7), Plasmodium falciparum 3D7 (PF3D7_0213400), sequence (Q7YTF7 1-343): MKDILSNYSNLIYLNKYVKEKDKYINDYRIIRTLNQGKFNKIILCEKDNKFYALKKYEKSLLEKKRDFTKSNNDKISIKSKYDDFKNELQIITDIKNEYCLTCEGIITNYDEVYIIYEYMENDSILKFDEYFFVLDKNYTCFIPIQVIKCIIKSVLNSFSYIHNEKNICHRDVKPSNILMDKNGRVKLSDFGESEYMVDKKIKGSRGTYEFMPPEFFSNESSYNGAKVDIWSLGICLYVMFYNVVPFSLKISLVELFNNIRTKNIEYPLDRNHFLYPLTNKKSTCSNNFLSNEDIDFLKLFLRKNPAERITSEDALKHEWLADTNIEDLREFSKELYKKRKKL
# L-lactate dehydrogenase (Plasmodium falciparum (isolate CDC / Honduras)), sequence (Q27743 whole entry, looked up): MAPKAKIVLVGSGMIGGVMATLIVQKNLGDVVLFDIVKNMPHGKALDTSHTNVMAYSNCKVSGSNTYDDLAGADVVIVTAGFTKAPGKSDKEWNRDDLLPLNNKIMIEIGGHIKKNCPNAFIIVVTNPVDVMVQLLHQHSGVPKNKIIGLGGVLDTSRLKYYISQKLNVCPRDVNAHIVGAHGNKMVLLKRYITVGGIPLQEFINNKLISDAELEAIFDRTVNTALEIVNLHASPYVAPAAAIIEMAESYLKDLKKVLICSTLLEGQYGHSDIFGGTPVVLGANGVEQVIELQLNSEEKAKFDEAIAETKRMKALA
# Calcium-dependent protein kinase 1 (Plasmodium falciparum (isolate 3D7)), sequence (P62344 whole entry, looked up): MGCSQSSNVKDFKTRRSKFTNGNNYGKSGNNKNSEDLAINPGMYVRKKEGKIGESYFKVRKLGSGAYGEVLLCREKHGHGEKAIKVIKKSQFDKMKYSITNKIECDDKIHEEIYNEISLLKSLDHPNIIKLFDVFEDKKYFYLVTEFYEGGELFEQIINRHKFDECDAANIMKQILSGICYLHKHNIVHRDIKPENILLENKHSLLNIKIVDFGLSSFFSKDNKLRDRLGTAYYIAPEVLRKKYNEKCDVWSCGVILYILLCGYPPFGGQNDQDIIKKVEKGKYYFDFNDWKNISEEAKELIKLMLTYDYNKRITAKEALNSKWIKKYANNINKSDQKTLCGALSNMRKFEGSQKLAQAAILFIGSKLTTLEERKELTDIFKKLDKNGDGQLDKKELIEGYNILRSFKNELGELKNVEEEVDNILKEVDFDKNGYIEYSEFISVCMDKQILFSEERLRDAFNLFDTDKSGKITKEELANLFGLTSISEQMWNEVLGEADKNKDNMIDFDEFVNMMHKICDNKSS
Compound,growth inhibition [1],inhibition [2],inhibition [3] [%],growth inhibition [4],outcome [5],outcome [6],outcome [7],outcome [8]
CN(C)CCOc1cc(NC(=O)Nc2ccc(-c3ccncc3)c(Cl)c2)ccc1I,100% (active),43%,4,101% (active),inactive,inactive,inactive,inactive
O=C(NC1CCN(CCC[C@]2(c3ccc(Cl)c(Cl)c3)CCCN(C(=O)c3ccccc3)C2)CC1)c1ccc(F)cc1,68% (active),52% (active),-1,90% (active),inactive,inactive,inactive,inactive
C=CCOc1ccc(-c2c(C)[nH]c(C)c(Br)c2=O)cc1,96% (active),5%,-3,98% (active),inactive,inactive,inactive,inactive
Cc1cccc2[nH]c(-c3ccc(-c4ccc(NC(=O)Nc5ccc(Cl)cc5)cc4)s3)nc12,100% (active),78% (active),7,101% (active),inactive,inactive,inactive,inactive
COc1ccc(Oc2ccc(Nc3ccnc4ccc(C(F)(F)F)cc34)cc2)cc1OC,17%,-2%,2,90% (active),inactive,inactive,inactive,inactive
O=C1NC(c2ccc(N3CCCCCC3)cc2)Nc2ccccc21 (stereo not given),96% (active),19%,0,96% (active),inactive,inactive,inactive,inactive
COc1ccccc1Cc1c(C)nc2nc(N)nc(N)c2c1C,2%,69% (active),-3,96% (active),inactive,inactive,inactive,inactive
CC(=O)N[C@H](C(=O)Nc1ccc(-c2cccc(-c3nc4c(C)cccc4[nH]3)c2)cc1)C(C)C,10%,9%,2,89% (active),inactive,inactive,inactive,inactive
CCn1c(SC)nnc1C1CCCN(CC(=O)Nc2nc3ccc(OC)cc3s2)C1 (stereo not given),81% (active),-3%,0,97% (active),inactive,inactive,inactive,inactive
O=C(NCC(NCCCNc1cc(=O)c2ccccc2[nH]1)c1cc(Br)cc(Br)c1)C1=CCCC1 (stereo not given),48%,-4%,7,96% (active),inactive,inactive,inactive,inactive
COc1cc(CCNc2nc(NCc3ccccc3-c3ccccc3)nc(N3CCC(N)CC3)n2)ccc1O,70% (active),25%,-4,100% (active),inactive,inactive,inactive,inactive
COc1ccc(Br)cc1C1[C@@H]2C(=O)N(c3ccc(Br)cc3)C(=O)[C@@H]2C2(C(=O)O)CC(OCc3ccccc3)CN12 (stereo not given in full),99% (active),16%,-2,104% (active),inactive,inactive,inactive,inactive
Cc1cccc(-c2nc(Nc3ccncc3)c3ccc([N+](=O)[O-])cc3n2)n1,13%,-9%,-1,87% (active),inactive,inactive,inactive,inactive
O=C(NCc1ccc(F)cc1)c1cnc(N2CCN(c3ccncc3)CC2)c(Cl)c1,44%,30%,2,98% (active),inactive,inactive,inactive,inactive
O=C1C=Cc2ccccc2/C1=C/c1sc(=NCc2ccccc2)n(Cc2ccccc2)c1O,98% (active),0%,-7,98% (active),inactive,inactive,inactive,inactive
Cc1[nH]c2ccc(NS(C)(=O)=O)cc2c1C1CCN(CCC2CCN(C(=O)/C=C/c3ccc(Cl)c(Cl)c3)CC2)CC1,94% (active),23%,-1,100% (active),inactive,inactive,inactive,inactive
O=S(=O)(NCCN1CCCC1)c1cccc(-c2ccc(CNCc3ccc(F)cc3)cc2)c1,41%,38%,6,104% (active),inactive,inactive,inactive,inactive
CCOc1ccccc1CCNCC1CCN(CC2CCCCC2)CC1,59% (active),35%,-1,84% (active),inactive,inactive,inactive,inactive
CCCOc1ccc(C(F)(F)F)cc1NC(=O)c1nc2nc(C)cc(C)n2n1,88% (active),7%,-4,90% (active),inactive,inactive,inactive,inactive
CNS(=O)(=O)c1ccc(NC(=O)c2cc(-c3cccnc3)nc3ccc(Br)cc23)cc1,55% (active),9%,5,101% (active),inactive,inactive,inactive,inactive

Compound,growth inhibition [1],inhibition [2],inhibition [3] [%],growth inhibition [4],outcome [5],outcome [6],outcome [7],outcome [8]
CN(C)c1cccc2c(S(=O)(=O)Nc3cccc(CCN4CCC(N5CCCCC5)CC4)c3)cccc12,54% (active),41%,-2,98% (active),inactive,inactive,inactive,inactive
COc1cc(Nc2nc(N)n(C(=O)c3ccc4c(c3)OCO4)n2)cc(OC)c1OC,40%,60% (active),1,90% (active),inactive,inactive,inactive,inactive
COc1c(C2CCN(CCCCNC(=O)c3ccc(-c4ccc(Cl)cc4)c(OCCN(C)C)c3)CC2)ccc2c1CCCC2,86% (active),100% (active),2,101% (active),inactive,inactive,inactive,inactive
COc1ccc(-c2nnc(Sc3ccc(C#N)c([N+](=O)[O-])c3)n2CC(C)C)cc1,78% (active),3%,4,97% (active),inactive,inactive,inactive,inactive
CCCCCCSc1nnc(COc2cccc3ccccc23)n1-c1ccc(OC)cc1,100% (active),19%,3,99% (active),inactive,inactive,inactive,inactive
CC1(C)CCCC(=Cc2ccc(Br)cc2)C1(O)Cn1ccnc1 (stereo not given),69% (active),7%,0,99% (active),inactive,inactive,inactive,inactive
CC(=O)N/N=C/[C@H](CCc1ccccc1)NC(=O)[C@H](CC(C)C)NC(=O)c1ccc(F)cc1,86% (active),2%,-4,95% (active),inactive,inactive,inactive,inactive
Cc1cc(Cl)ccc1NC(=O)NCCCCCN1CCC(c2c[nH]c3ccccc23)CC1,8%,59% (active),0,91% (active),inactive,inactive,inactive,inactive
COc1cc2ncnc(Nc3ccc(OCc4ccccc4)c(I)c3)c2cc1OC,62% (active),11%,5,98% (active),inactive,inactive,inactive,inactive
CN1CCN(c2cc(-c3ccncc3)nc(-c3cccnc3)n2)CC1,98% (active),13%,3,101% (active),inactive,inactive,inactive,inactive
CN(C)CCN(C)Cc1cccc(-c2ccc3c(Nc4cc(O)c(Cl)cc4F)ccnc3c2)c1,70% (active),14%,-5,101% (active),inactive,inactive,inactive,inactive
CCCCNCc1ccc(-c2nc(CN(CCCn3ccnc3)C(=O)C3COc4ccccc4O3)cs2)cc1 (stereo not given),8%,6%,-4,93% (active),inactive,inactive,inactive,inactive
N#Cc1ccc(-c2ccc(OCC(O)CN3CCCN(Cc4cccc(O)c4Cl)CC3)cc2)cc1 (stereo not given),66% (active),3%,-6,98% (active),inactive,inactive,inactive,inactive
O=C(Cn1c(SCc2cccc(F)c2F)cc(=O)c2ccccc21)N(CCn1ccnc1)Cc1ccc(-c2ccc(C(F)(F)F)cc2)cc1,94% (active),20%,-2,100% (active),inactive,inactive,inactive,inactive
CC(C)C[C@H](NC(=O)c1cccc(F)c1)C(=O)N[C@H](/C=N/NC(=O)c1ccccc1)CCc1ccccc1,71% (active),0%,2,93% (active),inactive,inactive,inactive,inactive
CC(C)[C@H](NC(=O)NC1CCC(CCN2[C@@H]3CC[C@H]2CC(OC(=O)C(CO)c2ccccc2)C3)CC1)C(O)(c1ccccc1)c1ccccc1 (stereo not given in full),4%,17%,1,90% (active),inactive,inactive,inactive,inactive
Cc1ccccc1C1CCN(C2CCC(NC(=O)c3ccc(-c4cccs4)s3)CC2)CC1 (stereo not given),54% (active),58% (active),-2,101% (active),inactive,inactive,inactive,inactive
CC(C)C1=NCc2ccc([N+](=O)[O-])cc2C(=O)N1,-1%,6%,4,98% (active),inactive,inactive,inactive,inactive
COCCN1CCC(C(=O)NCC(C)(C)c2nc(-c3ccc(Br)c(O)c3)c(-c3ccncc3)[nH]2)CC1,6%,-12%,3,99% (active),inactive,inactive,inactive,inactive
NC1=NC(c2ccccc2)(c2ccccc2)C(=O)N1Cc1ccc(-c2ccncc2)cc1,74% (active),20%,5,96% (active),inactive,inactive,inactive,inactive
